This note sets out measurements from PubChem BioAssay AID1508600 (Functional Genomics Laboratory (NCATS/FGL), 2020).

About 3,700 (7%) of roughly 53,000 sequences were called active. This excerpt belongs to a sample that is enriched for actives. Values without a mark were called inactive.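 The calls were made as follows: active = gene knockdowns whose robust z-score for IL-1 alpha signal is at least 2 or at most -2, so actives lie on both sides; inactive = the rest.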

The nature of the assay: Components of the Cytosolic LPS Sensing Pathway: Gene Identification via Genome-wide siRNA Screen.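 Also: robust z of the log signal after scaling to non-targeting control siRNA wells of the plate.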 To be noted: RAW264.7 macrophages, IL-1a HTRF, actives lie on both sides, screened at 100 nM (by protocol), cells primed 5 h with Pam3CSK4 first. In a few lines:
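Cells (RAW264.7, 1×10^4 per well) were transfected with siRNA at 100 nM and cultured 48h at 37 degrees C. Pam3CSK4 was added for 5 hours; LipidA transfection followed for 24 hour. IL-1a was then measured by HTRF.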
A general note: In TR-FRET formats the signal depends on donor and acceptor labels being close together.
As for GGGUUUUGGAUGGCGAAUATT against Lgals7, the z-score is -0.0835.

Consider CGUGGAUGAUACCAAAAUGTT against Igsf21, for which the z-score was -0.73.

Turning to GGCAUCAAGUGACUUAUAATT against Zfp772, the z-score was 2.47 (active).

As for CCUACUACUUCGUUAUCCGTT against Chrna2, the z-score is 0.447.

GGGUUAAACCACAUAUCCATT against Spata9: the z-score was -1.06.

On to CCAAGAAUGUUUCCAUGUUTT against Slc12a5, for which the z-score is -1.68.

In the case of GGUCGUAAAAAUUGAAAUCTT against Lhcgr, the z-score is 0.169.

Turning to GGGUUGUGGCUGCUACUAUTT against Pira2, the z-score was 2.18 (active).

On to GCAUAUGACACCGUAUCAGTT against Gprc5d, for which the z-score is 0.914.

With GGAUAGAAACAUUUCUGUGTT against Olfr1145, the z-score is 2.1 (active).

As for CGAGGAGAAUUUGUAAUGATT against Etfrf1, the z-score was -0.554.

For GGAAUUGCACUUUUCCAAUTT against Phlda1, the z-score is 0.481.

On to CCAGUCAAAUAUCCAUUAGTT against Scgb2b26, for which the z-score was -2.28 (active).

As for GCCUAGACCUAAGCAUAGCTT against Prpmp5, the z-score was 0.228.

Consider CCUUUGUCCGGUCCAUUCCTT against Hk1, for which the z-score was -0.654.

On to GGUAGUGAUUACGAACCAATT against Hey1, for which the z-score is 0.605.

GCAUCCUGAGUCCGUAUCCTT against Rbm11: the z-score is 1.37.

With GGUAGAAACAAAGAAAUAGTT against 9130023H24Rik, the z-score is -0.183.

Turning to CCCGUCAAUACCACUUACCTT against Sidt2, the z-score is 2.19 (active).

GCUGUUUGACUACAUAAUCTT against Melk: the z-score is 0.275.

As to GCACUUUCAUGGAUAUAAGTT against Rab22a, the z-score is -0.366.

As to CACGACCUAGGUGUGACCATT against Arrdc2, the z-score is -2.31 (active).

For the sequence GGAGAGAAAGAAUUUCAUCTT against Chordc1, the z-score was 0.185.

For the sequence “GCGGCAUCUACUUAAUAUGTT against Acer2”, the z-score was 2.12 (active).

Consider GGAAGAUCUCAGUGAGCAUTT against Gpcpd1, for which the z-score was 0.69.

In the case of GCUGGUAGCAUUCUUAUCCTT against Xylt2, the z-score is 0.529.

On to CCGUGUGAAUCCCUGCAUUTT against Aldoa, for which the z-score is -2.85 (active).

Take GGGAAAAUCCACUUUUAAGTT against Hs2st1: the z-score is -0.0469.

Take GCGAAAGCAGCUGUCGGAATT against Nkx3-1: the z-score was 0.324.

Turning to GGAGAAGUGGUAGAAACUGTT against Brd8, the z-score is -1.3.
